{"source": "PubChem BioAssay (EPA / NIEHS)", "note": "The source holds several records for some structures; these can differ, active in one and inactive in another. Activity calls are given as the source filed them. The calls were made as follows: active = hit-call score of the fitted dose curve at least 0.9, where 1 is the maximum; inactive = score below 0.9.", "data": [{"read-out": "Matrix Metallopeptidase 1 (MMP1), MMP1 (gene 4312)", "assay": "BSK_BE3C_MMP1: BioMAP Diversity Plus: BE3C Assay for Matrix Metallopeptidase 1 (MMP1) Biomarker Activity (AID 2283024)", "conditions": "primary human bronchial epithelial cells; actives raise or lower the signal", "protocol": "BSK_BE3C is a cell-based, multiplexed-readout assay that uses bronchial epithelial cell, a human lung primary cell, with measurements taken at 24 hours after chemical dosing in a 96-well plate.BSK_BE3C_MMP1 is an assay component measured in the BSK_BE3C assay. It measures MMP-1 antibody related to regulation of gene expression using ELISA technology.Data from the assay component BSK_BE3C_MMP1 was analyzed into 1 assay endpoint. This assay endpoint, BSK_BE3C_MMP1, was analyzed with bidirectional fitting relative to DMSO as the negative control and baseline of activity. Using a type of binding reporter, gain or loss-of-signal activity can be used to understand changes in the signaling as they relate to the gene MMP1. Furthermore, this assay endpoint can be referred to as a primary readout, because this assay has produced multiple assay endpoints where this one serves a signaling function. To generalize the intended target to other relatable targets, this assay endpoint is annotated to the protease intended target family, where the subfamily is matrix metalloproteinase.\nThe levels of cell surface (or secreted, indicated by the prefix \"s\") biomarker endpoints were measured by ELISA. Overt cytotoxicity to cells in confluent adherent cultures (all systems other than the BT system) was assessed by measuring total protein levels using sulforhodamine B (SRB) staining in parallel cultures at the time of biomarker measurements, indicated as SRB endpoints. For proliferation assays for adherent cell types, individual cell types are cultured at sub-confluence and relative cell numbers quantified by SRB staining at time points optimized for each system (48 h: 3C and CASM3C systems; 72 h: BT and HDF3CGF systems; 96 h: SAg system). SRB was performed by staining cells with 0.1% SRB after fixation with 10% TCA and reading wells at 560 nm.Viability and proliferation of PBMC (T cells) was quantified by Alamar Blue reduction for the SAg and BT systems. For PBMC viability (referred to as PBMC Cytotoxicity within the assay endpoint names), cells were plated (75,000/well in a 96-well plate) and then chemical samples added for 1 h before addition of activators, SEB and TSST-1 (20 ng/mL final concentration each). Cells were incubated for 90 h. Then, Alamar Blue (20 uL/well) (Invitrogen, Cat DAL1100) was added for 6 h, and the plates were read with a fluorescence microplate reader at 546/580 nm (excitation/emission). For PBMC proliferation, cells were plated and activated as above but incubated for only 16 h prior to addition of Alamar Blue. Plates were read after 6 h.", "values": [{"molecule": "BrC1CCC(Br)C(Br)CCC(Br)C(Br)CCC1Br", "note": "(stereo not given)", "AC50": "1.16 µM (active)"}, {"molecule": "O=C(O)c1cn(C2CC2)c2cc(N3CCNCC3)c(F)cc2c1=O", "outcome": "inactive"}, {"molecule": "CCc1c(C)cc(N)c(CC)c1N", "outcome": "inactive"}, {"molecule": "NCCNCCN", "outcome": "inactive"}, {"molecule": "O=C1OC2(c3cc(Br)c(O)c(Br)c3Oc3c2cc(Br)c(O)c3Br)c2c(Cl)c(Cl)c(Cl)c(Cl)c21", "AC50": "0.546 µM (active)"}, {"molecule": "O=C(O)c1ccc([N+](=O)[O-])cc1", "outcome": "inactive"}, {"molecule": "C=CCOC(=O)CCC1CCCCC1", "outcome": "inactive"}, {"molecule": "O=C1CCCCCCCCCCCCCCO1", "outcome": "inactive"}, {"molecule": "C#C[C@]1(O)CC[C@H]2[C@@H]3CCC4=Cc5oncc5C[C@]4(C)[C@H]3CC[C@@]21C", "outcome": "inactive"}, {"molecule": "O=C(O)C[C@H](O)C[C@H](O)/C=C/c1c(C2CC2)nc2ccccc2c1-c1ccc(F)cc1", "outcome": "inactive"}, {"molecule": "COC(=O)c1ccc(C)cc1", "outcome": "inactive"}, {"molecule": "CC(=O)/C=C/C1=C(C)CCCC1(C)C", "outcome": "inactive"}, {"molecule": "OC[C@H]1O[C@H](O[C@]2(CCl)O[C@H](CCl)[C@@H](O)[C@@H]2O)[C@H](O)[C@@H](O)[C@H]1Cl", "outcome": "inactive"}, {"molecule": "O=[N+]([O-])c1cc(C(F)(F)F)ccc1Cl", "outcome": "inactive"}, {"molecule": "Cc1ccc2n[nH]nc2c1", "outcome": "inactive"}, {"molecule": "CCC(=O)OCc1ccccc1", "outcome": "inactive"}, {"molecule": "CN(CCOc1ccc(CC2SC(=O)NC2=O)cc1)c1ccccn1", "note": "(stereo not given)", "outcome": "inactive"}, {"molecule": "Cc1ccc(O)c(C(C)(C)C)c1", "AC50": "28.3 µM (active)"}, {"molecule": "N#Cc1ccc(CC(=NNC(=O)Nc2ccc(OC(F)(F)F)cc2)c2cccc(C(F)(F)F)c2)cc1", "outcome": "inactive"}, {"molecule": "Cc1cc(C2(c3cc(C)c(O)cc3C)OS(=O)(=O)c3ccccc32)c(C)cc1O", "outcome": "inactive"}, {"molecule": "O=C(O)c1cn(-c2ccc(F)cc2)c2cc(N3CCNCC3)c(F)cc2c1=O", "outcome": "inactive"}, {"molecule": "C=C(C)C(=O)O[C@H]1C[C@@H]2CC[C@@]1(C)C2(C)C", "AC50": "20 µM (active)"}, {"molecule": "CC1CCC(C(C)CS)CC1S", "note": "(stereo not given)", "AC50": "36.6 µM (active)"}, {"molecule": "CC(=O)O[C@]1(C(C)=O)CC[C@H]2[C@@H]3C[C@H](C)C4=CC(=O)CC[C@]4(C)[C@H]3CC[C@@]21C", "AC50": "5.07 µM (active)"}, {"molecule": "CCCCCCCCCC=O", "outcome": "inactive"}, {"molecule": "CCCCCCCCC=O", "outcome": "inactive"}, {"molecule": "CC(C)(COC(=O)c1ccccc1)COC(=O)c1ccccc1", "outcome": "inactive"}, {"molecule": "CC(C)c1ccc(C(C)C)cc1", "outcome": "inactive"}, {"molecule": "CNC[C@H](O)c1cccc(O)c1", "outcome": "inactive"}, {"molecule": "Nc1cc([N+](=O)[O-])ccc1Cl", "outcome": "inactive"}, {"molecule": "O=P(c1ccccc1)(c1ccccc1)c1ccccc1", "outcome": "inactive"}, {"molecule": "Cc1ccc(Nc2ccc(O)c3c2C(=O)c2ccccc2C3=O)cc1", "outcome": "inactive"}, {"molecule": "OC1OC[C@@H](O)[C@H](O)[C@H]1O", "note": "(stereo not given in full)", "outcome": "inactive"}, {"molecule": "CC(=O)OCCC(C)CC(C)(C)C", "note": "(stereo not given)", "outcome": "inactive"}, {"molecule": "Nc1cc([N+](=O)[O-])ccc1O", "AC50": "0.15 µM (active)", "outcome": "inactive"}, {"molecule": "c1ccc2c(c1)c1cccc3ccc4cccc2c4c31", "outcome": "inactive"}, {"molecule": "CCCCC/C=C/C=C/C=O", "outcome": "inactive"}, {"molecule": "C=C[Si](OCC)(OCC)OCC", "outcome": "inactive"}, {"molecule": "CC(=O)[C@H]1CC[C@H]2[C@@H]3CC=C4C[C@@H](O)CC[C@]4(C)[C@H]3CC[C@]12C", "outcome": "inactive"}]}]}
